This is part of a sample that, as a whole, favours compounds with a hit. Of some 83,000 tested, about 20% had one in any assay.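 Single-dose data. Exposure time 48 hours. Values below 10 considered active.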 Unmarked numbers belong to inactive results. Active and inactive are the calls of the source.
Assays:
Test in all cases: NCI-60 one-dose screen, 48 h (100 = growth as untreated, 0 = no growth, -100 = all killed)
Conditions in all cases: 10 µM unless noted
SR leukemia = test system: SR leukemia
RPMI-8226 leukemia = test system: RPMI-8226 leukemia
OVCAR-5 ovarian = test system: OVCAR-5 ovarian
OVCAR-4 ovarian = test system: OVCAR-4 ovarian
SK-OV-3 ovarian = test system: SK-OV-3 ovarian
IGROV1 ovarian = test system: IGROV1 ovarian
HS 578T breast = test system: HS 578T breast
NCI/ADR-RES ovarian = test system: NCI/ADR-RES ovarian
OVCAR-3 ovarian = test system: OVCAR-3 ovarian
OVCAR-8 ovarian = test system: OVCAR-8 ovarian

Structure (SMILES) | growth (SR leukemia) | growth (RPMI-8226 leukemia) [%] | growth (OVCAR-5 ovarian) [%] | growth (OVCAR-4 ovarian) [%] | growth (SK-OV-3 ovarian) [%] | growth (IGROV1 ovarian) | growth (HS 578T breast) | growth (NCI/ADR-RES ovarian) | growth (OVCAR-3 ovarian) [%] | growth (OVCAR-8 ovarian) [%]
O=C(COc1ccc(/C=C2\C(=O)Nc3ccc(Cl)cc32)cc1)Nc1ccc(Cl)cc1 | 44.9% | 68.7 | 69.8 | 59.2 | 88.3 | 59.8% | 77.6% | 59.6% | – | –
O=C1Nc2ccccc2/C1=N\c1nnc(-c2ccccc2)o1 | 105% | 101 | 106 | 98.7 | 82.5 | 72.1% | 90.1% | 95.6% | – | –
CCn1c2ccc(/C=N/N(C)S(=O)(=O)CCN(C)C)cc2c2cc(/C=N/N(C)S(=O)(=O)CCN(C)C)ccc21 | 2.12% (active) | 65.2 | 82.6 | 69.2 | 106 | 2.68% (active) | 76.8% | 54.7% | – | –
COc1ccc(-c2nc(C#N)c(N3CCC(S(=O)(=O)N4CCOCC4)CC3)o2)cc1 | 83.8% | 101 | 97.1 | 97.8 | 107 | 93% | 102% | 97.2% | – | –
CC(=O)/C(N=Nc1ccc2oc(=O)ccc2c1)=C(\C)O | 9.76% (active) | 12.3 | 50.8 | 50 | 37.1 | 32.4% | 63.1% | 13.3% | – | –
Cn1ncc2ncc(-c3ccc4ncc(C#N)c(N5CCc6cc(F)c(Cl)cc65)c4c3)cc21 | 22.3% | 35.8 | 47 | 26.1 | 15 | -9.7% (active) | -1.2% (active) | 39.3% | 29.8 | –
CC1CC(=O)C2=C(C1)Nc1ccc(Br)cc1CC2c1c[nH]c2ccc(Br)cc12 (centres undefined) | 29.7% | 42.8 | 82 | 74.4 | 77.3 | 32.9% | 58% | 26.6% | 42.1 | –
COc1ccc(-c2cc(-c3ccc(N(C)C)cc3)n3c(n2)nc2ccccc23)cc1 | 50.8% | 23.1 | 95.5 | 56.7 | 55.5 | 77.6% | 82.4% | 59.5% | – | –
O=C(CCCCCCNC(=O)c1csc(Br)n1)NO | 23.9% | – | 20.2 | 69.6 | 56.3 | 36.4% | 58.3% | 9.08% (active) | – | 23.5

Reference: PubChem BioAssay (NCI)
